Over roughly 39,000 sequences, “fluorescence intensity (a.u.)” has its median near 4,300; the highest 2% begin near 39,000. Only a selection was taken, and the highest values are over-represented in it overall.
target: T1, OsSMF1 (Oryza sativa, UniProt Q6ZLB0 1-436); assay: protein-binding microarray (RPBM); PBS, 2% BSA, 51.3 ng/ul salmon testes DNA, 50 uM zinc acetate, 200 nM TF, 25 C, 1 h; high values mean tight binding; conditions: protein: recombinant; tags: N-terminal polyhistidine and DsRed monomer fusion (pET32a); chain copies: 2; label: CyDye5-dUTP incorporated in the synthesized complementary strand; 3' TTTTT single-stranded linker to array surface; dsDNA, one strand shown
T1 sequence: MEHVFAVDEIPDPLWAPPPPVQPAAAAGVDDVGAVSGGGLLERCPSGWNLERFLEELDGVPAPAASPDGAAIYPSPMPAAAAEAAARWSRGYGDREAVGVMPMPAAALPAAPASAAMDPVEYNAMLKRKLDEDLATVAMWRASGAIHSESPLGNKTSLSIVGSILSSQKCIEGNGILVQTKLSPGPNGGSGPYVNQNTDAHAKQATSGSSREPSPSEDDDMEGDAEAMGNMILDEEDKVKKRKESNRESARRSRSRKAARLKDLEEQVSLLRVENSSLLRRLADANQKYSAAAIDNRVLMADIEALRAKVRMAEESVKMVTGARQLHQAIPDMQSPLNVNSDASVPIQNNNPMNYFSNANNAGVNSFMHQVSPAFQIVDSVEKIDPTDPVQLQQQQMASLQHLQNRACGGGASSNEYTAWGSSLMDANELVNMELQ
Method in brief: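 An Axon 4000B scanner gave the binding signal as per-feature fluorescence intensity in arbitrary units. This followed washing of a custom Agilent array that had been incubated for 1 h at 25 °C with 200 nM protein in PBS, 2% BSA, salmon testes DNA and 50 µM zinc acetate. The proteins were transcription factors fused at the N-terminus to polyhistidine and DsRed, expressed in E. coli BL21-CodonPlus and purified on Ni–NTA.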

Sequence	binding signal
AATTTGGATTTGAATTATATCTGATTCAAATTTGAATTTGCGGAGTCACCTAGTGCAG	3270 fluorescence intensity (a.u.)
CAGGCCAGAACAACTGCTCGGCCCGATAGGAGGGCCTACTCGGAGTCACCTAGTGCAG	55800 fluorescence intensity (a.u.)
ATGTTTTCTAGACTAATATACTATTAATCTATCTTTTATCCGGAGTCACCTAGTGCAG	36400 fluorescence intensity (a.u.)
GAGAGAGTGTAGGTTGCCGATGACGTTCCAAATATTGATCCGGAGTCACCTAGTGCAG	4490 fluorescence intensity (a.u.)
CCTAACCGCCCAGCAGAGGCAAAGTGTGGTCGAAACCTAGCGGAGTCACCTAGTGCAG	49500 fluorescence intensity (a.u.)
TGCTTCCCCTGTTCTGATCACCTGCGCACACGGGTGCTCACGGAGTCACCTAGTGCAG	49200 fluorescence intensity (a.u.)
AAATACATCCAAGAACACAATATATTCCAATATTTTGTCACGGAGTCACCTAGTGCAG	34500 fluorescence intensity (a.u.)
TTAGTATGTGATTAATTTAGTATTAATTATTTAACTATAACGGAGTCACCTAGTGCAG	31900 fluorescence intensity (a.u.)
CATATAATTGATAGCAGCATGACAGATTGCCAGTTAGCCGCGGAGTCACCTAGTGCAG	3290 fluorescence intensity (a.u.)
AACATGAAAGCTCAAGAGCTCGTGCTGACGGCTGAGAATCCGGAGTCACCTAGTGCAG	3150 fluorescence intensity (a.u.)
ACGGCGACAGCGTGGAGCTCCACGACGGCAGCGACGTCGGCGGAGTCACCTAGTGCAG	3590 fluorescence intensity (a.u.)
AGAGGCGAAATCGCGGCTACGGAGGCGGCGGCGGTGGCGGCGGAGTCACCTAGTGCAG	3390 fluorescence intensity (a.u.)
ATGACGTGACATTGACGTGGCGCTTACGTGGCAATTCGACCGGAGTCACCTAGTGCAG	25600 fluorescence intensity (a.u.)
TATAGCAAAGAAAAGTAAAATAAGAGGCATGAGCTCACGCCGGAGTCACCTAGTGCAG	37800 fluorescence intensity (a.u.)
TTGGAATGCTGAAATTATTAGGGGACTATTCAAATTGATGCGGAGTCACCTAGTGCAG	39200 fluorescence intensity (a.u.)
CGACTACGAGACGCGAGGTTGAAGACAAGTAAGTACTCCTCGGAGTCACCTAGTGCAG	65500 fluorescence intensity (a.u.)
TACAGCGTCATTGCAAGAATGGTGACGGGGTTTGAGGTTGCGGAGTCACCTAGTGCAG	6110 fluorescence intensity (a.u.)
ATGTGACTACCACCTCTAAATTTATCTATTTTATTCACTCCGGAGTCACCTAGTGCAG	18600 fluorescence intensity (a.u.)
TTAGCTTCACAGTTCACTGTAGCGTCTAGAAGAGGAACAGCGGAGTCACCTAGTGCAG	63300 fluorescence intensity (a.u.)
TTACAAACAACGCCTTGCATGATTGCATCATCGCCCTAAACGGAGTCACCTAGTGCAG	4300 fluorescence intensity (a.u.)
CACACAGCCGCCCTTGCCGACCGCCACCGCCGCAACCGCACGGAGTCACCTAGTGCAG	3300 fluorescence intensity (a.u.)
GCTCGAATTGCCACGTAAGCGCCACGTCAATGCCACGTCACGGAGTCACCTAGTGCAG	65500 fluorescence intensity (a.u.)
TTGTGACTTGATTTATCATCAAATGTTCTTTAAACATGACCGGAGTCACCTAGTGCAG	3540 fluorescence intensity (a.u.)
GCGTGGGGCGCCGGTGGCGGAGGGTGGGGACGACAACCAGCGGAGTCACCTAGTGCAG	65500 fluorescence intensity (a.u.)

Sequence	binding signal
AATGCTGCAATTTCTCGTTGACTAGACTTCACATGCAGCTCGGAGTCACCTAGTGCAG	5400 fluorescence intensity (a.u.)
ACTTTTCCGTCACATCGTTTTAATTTCTTTAAACTTTTAACGGAGTCACCTAGTGCAG	4680 fluorescence intensity (a.u.)
GTGTAGTTACCTTCTCGTAGGTGTCATCGAGGATGATGGCCGGAGTCACCTAGTGCAG	3910 fluorescence intensity (a.u.)
GGCAGCTTGGTGCGGGAGAGAGGCGGCGGCGAAGGGGAGACGGAGTCACCTAGTGCAG	41900 fluorescence intensity (a.u.)
GACGGCGCGGTCGACCCGCCGTCTGCCACGTCAGCTTGCCCGGAGTCACCTAGTGCAG	27400 fluorescence intensity (a.u.)
ACCTCCTCCACCTCCATGGCTCACCACCACGTACAGCAAACGGAGTCACCTAGTGCAG	3360 fluorescence intensity (a.u.)
AACGTCAAGTACTCACGTGGTCCACGAATATTTAAGCCTACGGAGTCACCTAGTGCAG	4480 fluorescence intensity (a.u.)
TGTCAGTTGGCGAGGGATGCACTGATGACTATGCTAGTGCCGGAGTCACCTAGTGCAG	4860 fluorescence intensity (a.u.)
AGCTGTGCCAACGAGCCCTTAATTAGTTATTATCTCTTCTCGGAGTCACCTAGTGCAG	44600 fluorescence intensity (a.u.)
GGAGAGGGAGCGGGAGAGGGAGGATTGGAGGATGTGGGGACGGAGTCACCTAGTGCAG	15400 fluorescence intensity (a.u.)
AGCTCGTGACGTTAATCTCCGTATAACCAAGCCATGTTGTCGGAGTCACCTAGTGCAG	6620 fluorescence intensity (a.u.)
ACAAATTATAAGTAACAAACTTTTGTGACGTATAGTAGCCCGGAGTCACCTAGTGCAG	4440 fluorescence intensity (a.u.)
GTGGTACACGCATGCTGACTAATTAAGACCGACAGAATCCCGGAGTCACCTAGTGCAG	3390 fluorescence intensity (a.u.)
TACTAATTTAATCCCCTTTGATCTGCTGACTGGTTTACTACGGAGTCACCTAGTGCAG	5140 fluorescence intensity (a.u.)
CTTCTCTTATTGTTTGTGTCATTTTCATTTATGTCCTTGTCGGAGTCACCTAGTGCAG	3940 fluorescence intensity (a.u.)
CATAGCCTTTTGCATATGCGTCAAGCGTCTATACGATTCGCGGAGTCACCTAGTGCAG	3900 fluorescence intensity (a.u.)
GCTGCTCTCTTTCCTCTCTTCTCTCTCTGTTTTCTCTCCTCGGAGTCACCTAGTGCAG	18500 fluorescence intensity (a.u.)
CGCGGTCGACCCACCGTCTGCCACGTCAGCTTGCTGCCCACGGAGTCACCTAGTGCAG	25600 fluorescence intensity (a.u.)
AAAATCATACGAACGGAAAAGCAAAAGATAGAAGCCAAAACGGAGTCACCTAGTGCAG	16500 fluorescence intensity (a.u.)
CTGCGTTACTTCGACATTGCCCGACGTGTTGACTGTGTTGCGGAGTCACCTAGTGCAG	4070 fluorescence intensity (a.u.)
AACCGGGACTAAAGATCGTACCTTTAGTTACGATCTTTAGCGGAGTCACCTAGTGCAG	28500 fluorescence intensity (a.u.)
TCACATCCACGTATATTCCCTTCCCCTTCTCCAACCTTTCCGGAGTCACCTAGTGCAG	9390 fluorescence intensity (a.u.)
TGGTGCTGTGGTGGTGGTGGTCATGGACTCATTGGGCATGCGGAGTCACCTAGTGCAG	3180 fluorescence intensity (a.u.)
GTACGTCGGAAGCAACGGCAGACATGACAGCATATGGCCTCGGAGTCACCTAGTGCAG	15900 fluorescence intensity (a.u.)

From publication PMC7819943, “Rice protein-binding microarrays: a tool to detect cis-acting elements near promoter regions in rice”
